# Data reported in PubChem BioAssay (EPA / NIEHS).
# Inconclusive results are not listed. The source made the active and inactive calls. The calls were made as follows, unless noted: active = hit-call score of the fitted dose curve at least 0.9, where 1 is the maximum; inactive = score below 0.9.
# Legend:
# [1] = target: human Retinoid X Receptor beta (RXRb), RXRB (gene 6257) (UniProt P28702); test: ATG_RXRb_TRANS: Attagene TRANS-FACTORIAL HepG2 Assay for human Retinoid X Receptor beta (RXRb) (AID 2283013; active = hit-call score of the fitted dose curve at least 0.9, where 1 is the maximum)
# Sequence of human Retinoid X Receptor beta (RXRb), RXRB (gene 6257) (P28702 whole entry, looked up, the tested form may be a part): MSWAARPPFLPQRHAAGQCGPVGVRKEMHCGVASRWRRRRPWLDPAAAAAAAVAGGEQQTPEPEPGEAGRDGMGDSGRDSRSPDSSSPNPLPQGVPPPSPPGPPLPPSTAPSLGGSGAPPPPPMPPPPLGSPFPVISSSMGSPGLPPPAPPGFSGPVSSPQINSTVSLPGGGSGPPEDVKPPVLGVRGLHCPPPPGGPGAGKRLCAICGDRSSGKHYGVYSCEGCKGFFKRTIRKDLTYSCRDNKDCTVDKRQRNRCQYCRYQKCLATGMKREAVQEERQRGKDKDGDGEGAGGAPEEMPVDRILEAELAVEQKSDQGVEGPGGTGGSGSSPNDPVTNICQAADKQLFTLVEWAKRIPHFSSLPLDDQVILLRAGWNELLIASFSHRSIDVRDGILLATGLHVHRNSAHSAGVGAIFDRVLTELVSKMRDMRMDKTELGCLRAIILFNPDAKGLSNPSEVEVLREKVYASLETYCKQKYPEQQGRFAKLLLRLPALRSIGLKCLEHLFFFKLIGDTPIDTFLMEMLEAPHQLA
# In short: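 After a 24 h incubation with test chemical, transfected HepG2 cells carrying NR-Gal4 fusions and GAL4-UAS reporter transcription units yield RNA whose reporter cDNA is FAM-labelled, HpaI-cut and sized by capillary electrophoresis; increases over DMSO are scored.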
# [2] = target: human Thyroid Receptor alpha (THRa1), THRA (gene 7067) (UniProt P10827); test: ATG_THRa1_TRANS: Attagene TRANS-FACTORIAL HepG2 Assay for human Thyroid Receptor alpha (THRa1) (AID 2283014; active = hit-call score of the fitted dose curve at least 0.9, where 1 is the maximum)
# Sequence of human Thyroid Receptor alpha (THRa1), THRA (gene 7067) (P10827 whole entry, looked up, the tested form may be a part): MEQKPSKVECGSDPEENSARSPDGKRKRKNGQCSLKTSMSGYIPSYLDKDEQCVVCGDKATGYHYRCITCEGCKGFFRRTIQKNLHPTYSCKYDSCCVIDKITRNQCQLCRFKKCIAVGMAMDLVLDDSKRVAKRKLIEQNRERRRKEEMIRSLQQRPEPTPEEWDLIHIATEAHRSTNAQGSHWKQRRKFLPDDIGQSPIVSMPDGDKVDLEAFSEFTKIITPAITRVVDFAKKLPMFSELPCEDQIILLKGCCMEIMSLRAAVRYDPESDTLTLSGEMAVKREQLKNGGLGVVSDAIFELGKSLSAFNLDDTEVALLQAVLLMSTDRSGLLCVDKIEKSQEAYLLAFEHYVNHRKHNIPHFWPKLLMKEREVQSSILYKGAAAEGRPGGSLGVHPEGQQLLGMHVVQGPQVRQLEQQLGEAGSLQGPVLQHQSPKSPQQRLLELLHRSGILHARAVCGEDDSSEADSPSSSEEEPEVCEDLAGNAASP
# In short: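 Reporter transcript induction, read by capillary electrophoresis of 6-FAM-labelled RT-PCR products, reflects activity of a transfected THRa1-Gal4 fusion in HepG2 liver cells. Cells were dosed for 24 h; activity was fitted in the positive direction against DMSO.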
# [3] = read-out: E-selectin (Homo sapiens) (UniProt P16581); test: BSK_3C_Eselectin: BioMAP Diversity Plus: 3C Assay for Eselectin Biomarker Activity (AID 2283015); conditions: primary human endothelial cells (HUVEC); actives raise or lower the signal;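 as to outcome: cell surface E-selectin protein quantified by ELISA 24 h after dosing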
# In short: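 ELISA read-out of E-selectin on endothelial monolayers after 24 h chemical treatment. Human umbilical vein primary cells served as the system, with DMSO defining baseline activity for bidirectional fitting.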
# [4] = read-out: Interleukin-1 alpha (IL1a), IL1A (gene 3552); test: BSK_BE3C_IL1a: BioMAP Diversity Plus: BE3C Assay for Interleukin-1 alpha (IL1a) Biomarker Activity (AID 2283016); conditions: primary human bronchial epithelial cells; actives raise or lower the signal
# In short: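 Measured in human lung primary bronchial epithelial cells: IL-1a by ELISA at 24 h after dosing, with bidirectional fitting against DMSO.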
# [5] = read-out: Monocyte Chemoattractant Protein-1 (MCP1), CCL2 (gene 6347); test: BSK_3C_MCP1: BioMAP Diversity Plus: 3C Assay for Monocyte Chemoattractant Protein-1 (MCP1) Biomarker Activity (AID 2283017); conditions: primary human endothelial cells (HUVEC); actives raise or lower the signal
# In short: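 ELISA read-out of MCP-1 from human umbilical vein endothelial cell cultures harvested 24 h post-dosing. Gain or loss of signal was fitted relative to DMSO.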
# [6] = read-out: Monocyte Chemoattractant Protein-1 (MCP1), CCL2 (gene 6347); test: BSK_4H_MCP1: BioMAP Diversity Plus: 4H Assay for Monocyte Chemoattractant Protein-1 (MCP1) Biomarker Activity (AID 2283018); conditions: primary human endothelial cells (HUVEC); actives raise or lower the signal
# In short: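 Primary human umbilical vein endothelium is exposed to chemical for 24 h before MCP-1 is assayed by ELISA. Concentration-response fitted bidirectionally relative to DMSO.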
# [7] = read-out: Human Leukocyte Antigen - DR isotype (HLADR), HLA-DRA (gene 3122); test: BSK_3C_HLADR: BioMAP Diversity Plus: 3C Assay for Human Leukocyte Antigen - DR isotype (HLADR) Biomarker Activity (AID 2283019); conditions: primary human endothelial cells (HUVEC); actives raise or lower the signal;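 as to outcome: ELISA of cell-surface HLA-DR on HUVEC 24 h after dosing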
# In short: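 ELISA readout of surface HLA-DR on human umbilical vein endothelium, taken 24 h after chemical treatment. Gain- and loss-of-signal were both fitted relative to DMSO.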
# [8] = read-out: Interleukin-8 (IL8), CXCL8 (gene 3576); test: BSK_3C_IL8: BioMAP Diversity Plus: 3C Assay for Interleukin-8 (IL8) Biomarker Activity (AID 2283020); conditions: primary human endothelial cells (HUVEC); actives raise or lower the signal
# In short: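 Using DMSO-treated wells as the baseline, bidirectional curve fitting was applied to ELISA-measured IL-8 from human umbilical vein endothelial cultures sampled 24 h after compound addition.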
# [9] = read-out: Monokine induced gamma interferon (MIG), CXCL9 (gene 4283); test: BSK_3C_MIG: BioMAP Diversity Plus: 3C Assay for Monokine induced gamma interferon (MIG) Biomarker Activity (AID 2283021); conditions: primary human endothelial cells (HUVEC); actives raise or lower the signal;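 as to AC50: MIG protein level measured by immunoassay in the treated endothelial cultures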
# In short: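 ELISA-measured MIG in dosed HUVEC 3C cultures at 24 h, analysed by bidirectional fitting with DMSO defining baseline activity.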
# [10] = target: human Vitamin D Receptor (VDR), VDR (gene 7421) (UniProt P11473); test: ATG_VDR_TRANS: Attagene TRANS-FACTORIAL HepG2 Assay for human Vitamin D Receptor (VDR) (AID 2283022; active = hit-call score of the fitted dose curve at least 0.9, where 1 is the maximum)
# Sequence of human Vitamin D Receptor (VDR), VDR (gene 7421) (P11473 whole entry, looked up, the tested form may be a part): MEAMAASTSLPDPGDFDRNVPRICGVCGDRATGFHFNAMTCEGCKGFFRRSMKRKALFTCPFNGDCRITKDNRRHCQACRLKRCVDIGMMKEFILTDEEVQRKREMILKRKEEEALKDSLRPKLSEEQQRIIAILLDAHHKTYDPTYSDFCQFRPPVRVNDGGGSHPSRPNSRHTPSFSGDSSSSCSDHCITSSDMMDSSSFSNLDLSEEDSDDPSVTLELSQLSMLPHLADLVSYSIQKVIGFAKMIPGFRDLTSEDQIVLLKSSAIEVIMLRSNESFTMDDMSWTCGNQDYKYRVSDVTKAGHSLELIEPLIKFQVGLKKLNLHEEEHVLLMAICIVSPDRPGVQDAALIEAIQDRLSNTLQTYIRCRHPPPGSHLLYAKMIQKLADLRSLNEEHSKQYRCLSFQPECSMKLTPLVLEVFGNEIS
# In short: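 Steps: transfect HepG2 with GAL4-UAS-driven reporter constructs; dose compounds 24 h; isolate RNA, reverse-transcribe, PCR-amplify with 6-FAM-labelled primer extension and HpaI digestion; quantify fragments by capillary electrophoresis relative to DMSO.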
# [11] = BSK_3C_SRB: Viability Assessment in the BioMAP Diversity Plus: 3C Assay (AID 2283023); conditions: primary human endothelial cells (HUVEC);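 also: fitted both ways against DMSO so a hit may be signal rise or drop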
# In short: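 Absorbance at 560 nm of sulforhodamine B-stained (0.1%) total protein served as a cytotoxicity readout in human umbilical vein endothelial cells, 24 h after chemical treatment. Signal was fitted bidirectionally relative to DMSO.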
# [12] = read-out: Matrix Metallopeptidase 1 (MMP1), MMP1 (gene 4312); test: BSK_BE3C_MMP1: BioMAP Diversity Plus: BE3C Assay for Matrix Metallopeptidase 1 (MMP1) Biomarker Activity (AID 2283024); conditions: primary human bronchial epithelial cells; actives raise or lower the signal
# In short: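 In this multiplexed primary-cell system, human bronchial epithelium received chemicals for 24 h before an ELISA for MMP1. Values reflect bidirectional fits normalised to the DMSO baseline.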
# [13] = BSK_3C_Vis: BioMAP Diversity Plus: 3C Assay for Morphology Visualization (AID 2283025); conditions: primary human endothelial cells (HUVEC);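 also: fitted both ways so gain or loss versus DMSO counts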;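 as to AC50: light microscopy image of cell morphology used as background control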
# In short: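 Light-microscopy morphology readout, 24 h exposure, human primary umbilical vein endothelium; analysed relative to DMSO with bidirectional fitting.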
# [14] = read-out: Pselectin, SELP (gene 6403); test: BSK_4H_Pselectin: BioMAP Diversity Plus: 4H Assay for Pselectin Biomarker Activity (AID 2283026); conditions: primary human endothelial cells (HUVEC); actives raise or lower the signal
# In short: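 Bidirectional fits against DMSO gave the endpoint. Cells: primary human umbilical vein endothelium, chemical-treated for 24 h before ELISA detection of P-selectin.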
# [15] = BSK_4H_SRB: Viability Assessment in the BioMAP Diversity Plus: 4H Assay (AID 2283027); conditions: primary human endothelial cells (HUVEC);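 also: cells exposed to compound for 24 h before staining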;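 as to AC50: curves fitted both ways versus DMSO so AC50 may be loss or gain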
# In short: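 Cytotoxicity read-out in primary human endothelial cells: after 24 h compound exposure, cells were TCA-fixed (10%), stained with 0.1% SRB and absorbance taken at 560 nm. Values fitted in both directions relative to DMSO.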
# [16] = BSK_BE3C_SRB: Viability Assessment in the BioMAP Diversity Plus: BE3C Assay (AID 2283028); conditions: primary human bronchial epithelial cells;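 as to AC50: fitted both ways so AC50 may mark signal gain or loss versus DMSO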
# In short: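 Cells (human bronchial epithelial, primary) are treated with chemicals, and after 24 h the parallel cultures are fixed in 10% TCA. These are then stained with 0.1% SRB and read at 560 nm. Gain or loss of signal is fitted relative to DMSO.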
# [17] = read-out: Thrombomodulin, THBD (gene 7056); test: BSK_3C_Thrombomodulin: BioMAP Diversity Plus: 3C Assay for Thrombomodulin Biomarker Activity (AID 2283029); conditions: primary human endothelial cells (HUVEC); actives raise or lower the signal
# In short: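 In a multiplexed primary-cell system, human umbilical vein endothelium received chemical and was assayed 24 h later for thrombomodulin by ELISA. Parallel cultures were SRB-stained (0.1% SRB after 10% TCA fixation, read at 560 nm) to flag cytotoxicity.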
# [18] = target: Retinoic acid receptor RXR-alpha (Homo sapiens) (UniProt P19793); test: ATG_RXRa_TRANS: Attagene TRANS-FACTORIAL HepG2 Assay for human Retinoid X Receptor alpha (RXRa) (AID 2283012; active = hit-call score of the fitted dose curve at least 0.9, where 1 is the maximum)
# Sequence of Retinoic acid receptor RXR-alpha (Homo sapiens) (P19793 whole entry, looked up, the tested form may be a part): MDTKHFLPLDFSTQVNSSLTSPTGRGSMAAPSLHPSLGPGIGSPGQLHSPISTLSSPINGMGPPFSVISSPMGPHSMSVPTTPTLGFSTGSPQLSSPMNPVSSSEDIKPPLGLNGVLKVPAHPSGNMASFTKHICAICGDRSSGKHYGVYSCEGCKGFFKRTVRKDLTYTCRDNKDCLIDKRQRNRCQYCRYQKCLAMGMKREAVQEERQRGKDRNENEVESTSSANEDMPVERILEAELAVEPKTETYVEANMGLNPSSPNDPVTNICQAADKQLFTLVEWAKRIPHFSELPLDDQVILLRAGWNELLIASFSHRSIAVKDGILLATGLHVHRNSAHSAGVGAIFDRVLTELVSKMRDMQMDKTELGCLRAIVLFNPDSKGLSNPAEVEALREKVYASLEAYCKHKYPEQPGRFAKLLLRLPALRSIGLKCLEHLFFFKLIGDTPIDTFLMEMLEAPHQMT
# In short: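 Chimeric NR-GAL4 trans-activation in HepG2, 24 h treatment; reporter transcripts quantified by fluorescence on capillary electrophoresis, analysed for upward change from DMSO.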
# Sequence of E-selectin (Homo sapiens) (P16581 whole entry, looked up): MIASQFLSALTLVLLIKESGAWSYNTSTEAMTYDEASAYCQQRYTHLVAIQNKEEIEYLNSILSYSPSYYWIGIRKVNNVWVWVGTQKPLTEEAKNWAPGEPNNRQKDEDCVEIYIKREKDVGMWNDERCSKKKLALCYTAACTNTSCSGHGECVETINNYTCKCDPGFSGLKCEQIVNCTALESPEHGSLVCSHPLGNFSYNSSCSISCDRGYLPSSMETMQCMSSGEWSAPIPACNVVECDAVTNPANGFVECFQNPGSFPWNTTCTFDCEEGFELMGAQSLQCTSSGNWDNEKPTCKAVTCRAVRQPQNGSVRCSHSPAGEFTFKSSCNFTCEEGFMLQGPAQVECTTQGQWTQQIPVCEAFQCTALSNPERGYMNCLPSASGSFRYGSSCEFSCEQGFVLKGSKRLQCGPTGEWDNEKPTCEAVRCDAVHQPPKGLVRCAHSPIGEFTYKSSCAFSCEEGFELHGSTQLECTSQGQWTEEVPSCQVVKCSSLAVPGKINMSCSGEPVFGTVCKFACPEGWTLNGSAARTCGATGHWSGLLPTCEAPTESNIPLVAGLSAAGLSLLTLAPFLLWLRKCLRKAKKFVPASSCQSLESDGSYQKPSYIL
smiles,measurement,setting,value
COc1cc(OC)nc(Sc2cccc(Cl)c2C(=O)O)n1,outcome,[1],inactive
same,outcome,[2],inactive
same,outcome,[3],inactive
same,outcome,[4],inactive
same,outcome,[5],inactive
same,outcome,[6],inactive
same,outcome,[7],inactive
same,outcome,[8],inactive
same,outcome,[9],inactive
same,outcome,[10],inactive
same,outcome,[11],inactive
same,outcome,[12],inactive
same,outcome,[13],inactive
same,outcome,[14],inactive
same,outcome,[15],inactive
same,outcome,[16],inactive
same,outcome,[17],inactive
COP(=O)(OC)SCn1c(=O)oc2cc(Cl)cnc21,outcome,[18],inactive
same,outcome,[1],inactive
same,outcome,[2],inactive
same,AC50,[3],20 µM (active)
same,outcome,[4],inactive
same,outcome,[5],inactive
same,outcome,[6],inactive
same,AC50,[7],25.1 µM (active)
same,AC50,[8],11.3 µM (active)
same,outcome,[9],inactive
same,outcome,[10],inactive
same,AC50,[11],20 µM (active)
same,outcome,[12],inactive
same,AC50,[13],39 µM (active)
same,AC50,[14],17.5 µM (active)
same,outcome,[15],inactive
same,outcome,[16],inactive
same,outcome,[17],inactive
CC[C@H](C)[C@H]1O[C@]2(C=C[C@@H]1C)C[C@@H]1C[C@@H](C/C=C(\C)[C@@H](O[C@H]3C[C@H](OC)[C@@H](O[C@H]4C[C@H](OC)[C@@H](NC)[C@H](C)O4)[C@H](C)O3)[C@@H](C)/C=C/C=C3\CO[C@@H]4[C@H](O)C(C)=C[C@@H](C(=O)O1)[C@]34O)O2,outcome,[18],inactive
same,AC50,[3],8.63 µM (active)
same,AC50,[5],3.66 µM (active)
same,AC50,[6],2.88 µM (active)
same,AC50,[7],3.38 µM (active)
same,AC50,[9],9.14 µM (active)
same,outcome,[10],inactive
same,AC50,[11],2.43 µM (active)
same,AC50,[12],11.9 µM (active)
same,AC50,[13],1.61 µM (active)
same,AC50,[14],1.77 µM (active)
same,AC50,[15],5.17 µM (active)
same,AC50,[16],2.87 µM (active)
same,AC50,[17],1.88 µM (active)
S=C1NCCN1,outcome,[1],inactive
same,outcome,[5],inactive
same,outcome,[6],inactive
same,outcome,[7],inactive
same,outcome,[9],inactive
same,outcome,[10],inactive
same,outcome,[11],inactive
same,outcome,[12],inactive
same,AC50,[13],39 µM (active)
same,outcome,[14],inactive
same,outcome,[15],inactive
same,outcome,[16],inactive
same,outcome,[17],inactive
CCOP(=S)(OCC)SCCSCC,outcome,[18],inactive
same,outcome,[1],inactive
same,outcome,[2],inactive
same,outcome,[5],inactive
same,outcome,[6],inactive
same,outcome,[7],inactive
same,outcome,[9],inactive
same,outcome,[11],inactive
same,outcome,[12],inactive
same,AC50,[13],9.8 µM (active)
same,outcome,[14],inactive
same,outcome,[15],inactive
same,outcome,[16],inactive
same,outcome,[17],inactive
CCc1cccc(C)c1N(C(=O)CCl)C(C)COC (configuration not stated),outcome,[1],inactive
same,outcome,[3],inactive
same,outcome,[4],inactive
same,outcome,[5],inactive
same,outcome,[6],inactive
same,outcome,[7],inactive
same,outcome,[9],inactive
same,outcome,[10],inactive
same,outcome,[11],inactive
same,outcome,[12],inactive
same,AC50,[13],39 µM (active)
same,AC50,[14],13.6 µM (active)
same,outcome,[15],inactive
same,outcome,[16],inactive
same,outcome,[17],inactive
CCCCOC(=O)c1ccccc1C(=O)O,outcome,[18],inactive
same,outcome,[1],inactive
same,outcome,[2],inactive
same,outcome,[4],inactive
same,outcome,[5],inactive
same,outcome,[6],inactive
same,outcome,[7],inactive
same,outcome,[8],inactive
same,outcome,[9],inactive
same,outcome,[11],inactive
same,outcome,[12],inactive
same,AC50,[13],0.28 µM (active)
same,outcome,[14],inactive
same,outcome,[15],inactive
same,outcome,[16],inactive
same,outcome,[17],inactive
CCOP(=S)(OCC)Oc1ccc([N+](=O)[O-])cc1,outcome,[1],inactive
same,outcome,[4],inactive
same,outcome,[5],inactive
same,AC50,[6],25.2 µM (active)
same,outcome,[7],inactive
same,outcome,[8],inactive
same,outcome,[9],inactive
same,outcome,[11],inactive
same,outcome,[12],inactive
same,AC50,[13],39 µM (active)
same,outcome,[14],inactive
same,outcome,[15],inactive
same,AC50,[16],21.5 µM (active)
same,outcome,[17],inactive
CCC(=NOC/C=C/Cl)C1=C(O)CC(C2CCOCC2)CC1=O (configuration not stated),outcome,[18],inactive
same,outcome,[1],inactive
same,outcome,[2],inactive
same,outcome,[5],inactive
same,outcome,[6],inactive
same,outcome,[7],inactive
same,outcome,[9],inactive
same,outcome,[11],inactive
same,outcome,[12],inactive
same,outcome,[13],inactive
same,outcome,[14],inactive
same,outcome,[15],inactive
same,outcome,[16],inactive
same,outcome,[17],inactive
CCOP(=O)(SC(C)CC)N1CCSC1=O (configuration not stated),outcome,[3],inactive
same,outcome,[4],inactive
same,outcome,[5],inactive
same,outcome,[6],inactive
same,outcome,[7],inactive
same,outcome,[8],inactive
same,outcome,[9],inactive
same,outcome,[10],inactive
same,outcome,[11],inactive
same,outcome,[12],inactive
same,outcome,[13],inactive
same,outcome,[14],inactive
same,outcome,[15],inactive
same,outcome,[16],inactive
same,outcome,[17],inactive
CC(COc1ccc(Oc2ccccc2)cc1)Oc1ccccn1 (configuration not stated),outcome,[5],inactive
same,outcome,[6],inactive
same,AC50,[7],21 µM (active)
same,outcome,[8],inactive
same,outcome,[9],inactive
same,outcome,[10],inactive
same,AC50,[11],20 µM (active)
same,outcome,[12],inactive
same,outcome,[13],inactive
same,outcome,[14],inactive
same,outcome,[15],inactive
same,outcome,[16],inactive
same,outcome,[17],inactive
CC(C)[C@H](C(=O)O[C@H](C#N)c1cccc(Oc2ccccc2)c1)c1ccc(Cl)cc1,outcome,[18],inactive
same,outcome,[1],inactive
same,outcome,[2],inactive
same,outcome,[5],inactive
same,outcome,[6],inactive
same,AC50,[7],12.9 µM (active)
same,outcome,[8],inactive
same,outcome,[9],inactive
same,AC50,[11],5.72 µM (active)
same,outcome,[12],inactive
same,outcome,[13],inactive
same,outcome,[14],inactive
same,outcome,[15],inactive
same,outcome,[17],inactive
